Consider 21 compounds from PubChem BioAssay (NCI).

The structures appear in SMILES notation. The panel holds about 79,000 compounds, 15% with a hit somewhere; the sample as a whole holds those more often. Unmarked numbers belong to inactive results. Calls of active or inactive are those of the source. Cut-off read from the data, not from the text of the source: active = growth inhibition above about 70%; inactive = the rest.

Assay [1] can be described thus: NCI Yeast Anticancer Drug Screen. Data for the rad50 strain (AID 155).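 Note: 0% = growth of vehicle-only cultures of the same strain.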 As to conditions: S. cerevisiae rad50 strain growth inhibition; at 50.0 µM; hits give high values. In a few lines: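 Growth of the mutant yeast was measured after compound exposure and referenced to vehicle-treated cultures.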
Assay [2] in a line: NCI Yeast Anticancer Drug Screen. Data for the mec2-1 strain (AID 157). To be noted: S. cerevisiae mec2-1 strain, at 50.0 µM, hits give high values. A digest of the protocol:
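Compounds were applied to mec2-1 yeast cells. Their growth was then compared with that of vehicle-treated cultures to give growth inhibition.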

A short description of assay [3]: NCI Yeast Anticancer Drug Screen. Data for the sgs1 mgt1 strain (AID 161).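 Note: 0% = growth of cultures given vehicle only.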 To be noted: S. cerevisiae sgs1 mgt1 strain, at 50.0 µM, hits give high values. A digest of the protocol:
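Percent growth inhibition was derived by comparing compound-exposed mutant yeast with vehicle-exposed cultures. The strain carries alterations in DNA damage repair.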

Assay [4] in a line: NCI Yeast Anticancer Drug Screen. Data for the cln2 rad14 strain (AID 165).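 Note: 0% = growth equal to vehicle treated cultures.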 To be noted: S. cerevisiae cln2 rad14 strain, at 50.0 µM, hits give high values. A digest of the protocol: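 Strain: cln2 rad14 yeast, altered in cell cycle control and DNA damage repair. Read-out: growth inhibition vs vehicle.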
Assay [5] in a line: NCI Yeast Anticancer Drug Screen. Data for the bub3 strain (AID 167). As to conditions: S. cerevisiae bub3 mutant strain, at 50.0 µM, hits give high values. In a few lines:
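Whole-cell yeast assay. The mutant strain was incubated with compounds, and growth inhibition was determined by comparison with vehicle-treated cells.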

Assay [6] is described as follows: NCI Yeast Anticancer Drug Screen. Data for the mlh1 rad18 strain (AID 175). To be noted: S. cerevisiae mlh1 rad18 strain growth inhibition; at 50.0 µM; hits give high values. In a few lines:
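A repair-deficient yeast strain is exposed to test compound, and growth is scored relative to vehicle-treated controls.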

Regarding `COc1cc(C2c3[nH]c4ccccc4c3C[C@H]3COC(=O)N23)cc(OC)c1OC` (stereo partly specified), the growth inhibition in assay [1] is 62.6%; in assay [2], 15.3%; in assay [3], 57.5%; in assay [4], 24.4%; in assay [5], 54%; in assay [6], -10.2%.
`CO[C@H]1C=CC2=CCN3CCC4=C(CC(=O)OC4)[C@]23C1`: the growth inhibition in assay [1] is -9.3%; in assay [2] it was -18.9%; in assay [3], -3.6%; in assay [4], 1.8%; in assay [5], -21.9%; in assay [6], -15.4%.
Turning to `BrCC[N+]12CCCN1CCC2`, the growth inhibition in assay [1] is -7.95%; in assay [2], -31.4%; in assay [3], 3.25%; in assay [4], 0.2%; in assay [5], -7.05%; in assay [6], -31.3%.
On to `N[C@@H](Cc1ccc2oc3cc(=O)c4ccccc4c-3nc2c1)C(=O)O`, for which the growth inhibition was 26% in assay [1]; 32.9% in assay [2]; 10% in assay [3]; 39.2% in assay [4]; 28.8% in assay [5]; 35% in assay [6].
`CCC(C)(Cl)c1ccccc1` (stereo unspecified): the growth inhibition was -11.7% in assay [1]; -21.6% in assay [2]; -13.6% in assay [3]; -0.4% in assay [4]; -21.4% in assay [5]; -14.1% in assay [6].
As for `CCCC(=O)OC1C(c2ccc(=O)oc2)C2(C)CCC3C(CCC4CC(OC(C)=O)CCC43C)C23OC13` (stereo unspecified), the growth inhibition in assay [1] is 1.55%; in assay [2], -16.9%; in assay [3], 1.5%; in assay [4] it was 9.6%; in assay [5] it was -5.95%; in assay [6], 0.2%.
`CCC1(O)CC(OC2CC(N(C)C)C(OC3CC(O)C(OC4CCC(=O)C(C)O4)C(C)O3)C(C)O2)c2c(cc3c(c2O)C(=O)c2c(O)ccc(O)c2C3=O)C1C(=O)OC` (stereo unspecified): the growth inhibition in assay [1] was 88.8% (active); in assay [2] it was 90.9% (active); in assay [3] it was 90.5% (active); in assay [4], 88.4% (active); in assay [5], 90% (active); in assay [6], 89% (active).
As for `Nc1ccc(P(=O)(O)O)cc1`, the growth inhibition in assay [1] is -7.8%; in assay [2], -9.55%; in assay [3], -11.7%; in assay [4], -36.1%; in assay [5] it was -1.05%; in assay [6], -3.95%.
With `S=P12OCCC(CO1)O2` (stereo unspecified), the growth inhibition in assay [1] was 8.2%; in assay [2] it was -9.35%; in assay [3], 3.85%; in assay [4], -23.8%; in assay [5], -8.15%; in assay [6] it was -3.15%.
Turning to `O=C1NC(=S)NC(=O)C1=Cc1ccc2ccccc2n1`, the growth inhibition in assay [1] is -7.9%; in assay [2], -0.6%; in assay [3], 1.55%; in assay [4], 8.4%; in assay [5], -6.35%; in assay [6] it was -16.4%.
On to `CCOP(=O)(OCC)/C(C#N)=C/c1ccco1`, for which the growth inhibition is -2.55% in assay [1]; -25.4% in assay [2]; -9.65% in assay [3]; 21.8% in assay [4]; -16.5% in assay [5]; -21.8% in assay [6].
On to `CCOC(=O)/C(=C\c1ccc(Cl)cc1)[Se]c1ccccc1`, for which the growth inhibition in assay [1] was 56.9%; in assay [2], 5.7%; in assay [3], 28.9%; in assay [4] it was 20.6%; in assay [5], 11.3%; in assay [6] it was 43%.
For `Cc1ccc(Cl)c2c1CC(=[N+]=[N-])C2=O`, the growth inhibition in assay [1] is 10.2%; in assay [2] it was 5.2%; in assay [3], 8.7%; in assay [4], -0.45%; in assay [5], 10.5%; in assay [6], 7.15%.
On to `NC(N)=Nc1nn[nH]n1`, for which the growth inhibition in assay [1] is 3.25%; in assay [2], -8.25%; in assay [3], -13.7%; in assay [4], -0.85%; in assay [5], 0.35%; in assay [6], -5.6%.
Regarding `ClCCCN1CCN(c2ccccc2Cl)CC1`, the growth inhibition is 9.35% in assay [1]; -16.7% in assay [2]; 7.45% in assay [3]; 7.45% in assay [4]; 1.15% in assay [5]; -7.8% in assay [6].
For the compound `O=C(OCC1CCCN2CCCCC12)c1ccncc1` (stereo unspecified), the growth inhibition in assay [1] is 4.9%; in assay [2] it was 2.9%; in assay [3], 48.4%; in assay [4] it was 15.4%; in assay [5] it was 34.3%; in assay [6], 2.35%.
Take `CC/C=C/C1(C(C)C)C(=O)NC(=O)NC1=O` (tested in a mixture with another compound): the growth inhibition in assay [1] was 14.9%; in assay [2] it was 0.35%; in assay [3], 5.15%; in assay [4], -27.4%; in assay [5], 0.3%; in assay [6], 13.7%.
As for `CCOP(=O)(OCC)/C(C#N)=C/c1ccc(OC)cc1`, the growth inhibition is 2.9% in assay [1]; -1.8% in assay [2]; -11.4% in assay [3]; 11.7% in assay [4]; 11.1% in assay [5]; -1.05% in assay [6].
As to `COc1ccc(C2C=C(c3ccc4c(c3)OCO4)Oc3c2c(=O)oc2ccccc32)cc1OC` (stereo unspecified), the growth inhibition in assay [1] was 11.5%; in assay [2], 4.1%; in assay [3], 10.1%; in assay [4], 16.4%; in assay [5] it was 22.7%; in assay [6] it was 37%.
For the compound `OCCCNCc1cccnc1`, the growth inhibition in assay [1] was 9.55%; in assay [2] it was -3.05%; in assay [3] it was -0.75%; in assay [4], 29.2%; in assay [5], -3.8%; in assay [6] it was 25.9%.
Take `COc1ccc(NC2=C(C)C(=O)C3=C(C2=O)[C@H](COC(N)=O)[C@]2(OC)[C@@H]4N[C@@H]4CN32)cc1`: the growth inhibition was 81.7% (active) in assay [1]; 79.7% (active) in assay [2]; 74.8% (active) in assay [3]; 71.6% (active) in assay [4]; 69.4% in assay [5]; 73.7% (active) in assay [6].
